Among the data in PubChem BioAssay (NCATS) are Potency values, retold here.

SMILES strings stand for the structures. Results filed as inconclusive are left out. A call without a number means that no potency is given here. Calls of active or inactive are those of the source. Calls come from the whole dose curve; as a rule, active = well fitted cell-killing curve with a large enough effect; inconclusive = small, poorly fitted or top-dose-only effect, or effect the other way; inactive = flat fitted curve, though single readings scatter.
Potency is the fitted concentration of half-maximal effect.

The test deals with Tov112D. The experiment in a line: Primary qHTS to identify gynecologic anti-cancer compounds using libraries of approved drugs and bioactive compounds (AID 1345084). Note: nearly all actives have a fitted effect of over 55% in size. To be noted: Gynecologic cancer cell panel viability, ATPlite luminescence, 48 h; series mostly up to 57.5 µM. The method in brief:
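ATP-based viability (ATPlite), 1,000 cells/well, 16 h pre-incubation, 48 h compound at 37 C, 5% CO2, 15 min RT before read.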
A general note: qHTS replaces the single test concentration by a dilution series.
Regarding `C[C@H](CN(C)C)Oc1nc(Nc2cc3cccc(Cl)c3cn2)cnc1C#N`, the Potency result is “inactive”.

On to `COc1ccc(S(=O)(=O)N2CCC[C@H]2C(=O)Nc2cc(C)cc(C)c2)cc1`, for which the Potency result is “inactive”. `C=C1C(=O)OC2C(OC(=O)C=C(C)C)C(C)=C3C(=O)C=C(C)C3C(O)C12` (configuration not stated): the Potency result was “inactive”.

On to `COC1CC(=O)C23C(=O)NC(Cc4c[nH]c5ccccc45)C2C(C)C2(C)OC2C3/C=C/CC(C)CC1O` (configuration not stated), for which the Potency entry is “inactive”. For `CCOc1cc(C(C)(C)C)ccc1C1=N[C@@](C)(c2ccc(Cl)cc2)[C@@](C)(c2ccc(Cl)cc2)N1C(=O)N1CCN(CC(=O)N2CCOCC2)CC1`, the Potency entry was “inactive”. The value for `C=C1CC(=O)C2OC2(C)CC2OC(=O)C(=C)C2C(O)C1OC(=O)/C(C)=C\C` (configuration not stated) was “inactive”; that for `O=C(NCCCn1ccnc1)c1cc(-c2ccco2)on1` was “inactive”.

Take `C=C1C(=O)O[C@@H]2[C@H]3C(C)=CC(=O)C3=C(C)[C@@H](OC(=O)/C(C)=C\C)[C@H](O)[C@@H]12`: the Potency result was “inactive”. Take `CC1CCCC[C@H]2C(=O)C=C[C@H](O)[C@@H]2CC(=O)O1` (some centres not stated): the Potency is 14.1 µM (active).

For the compound `CC1(C)CC[C@]2(C(=O)O[C@@H]3O[C@H](CO)[C@@H](O)[C@H](O)[C@H]3O)CC[C@]3(C)C(=CCC4[C@@]5(C)CC[C@H](O[C@@H]6O[C@H](C(=O)O)[C@H](O)[C@H](O)[C@H]6O)C(C)(C)C5CC[C@]43C)[C@@H]2C1` (some centres not stated), the Potency result was “inactive”.

Consider `C=C1C(=O)O[C@@H]2[C@H]1CC[C@H](C)C(CCC(=O)O)C2(C)O` (some centres not stated), for which the Potency entry was “inactive”. The value for `O=C(NCCCNC(=O)c1ccc[nH]c1=O)c1cc(-c2ccccc2)on1` was “inactive”.
